Reference: PubChem BioAssay (NCI)
“And” between values parts separate entries of the source, which are not always exact repeats. Equal values may be shown once. The panel holds about 83,000 compounds, 20% with a hit somewhere; the sample as a whole holds those more often.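 Cells were grown in 96-well plates and exposed to the test compound at a single concentration for 48 hours; results are reported as percent growth, with values below 10 considered active.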 The source made the active and inactive calls.

Experiments:
Experiment in all cases: NCI-60 one-dose screen, 48 h (100 = growth as untreated, 0 = no growth, -100 = all killed)
Conditions in all cases: 10 µM
T-47D breast = test system: T-47D breast
BT-549 breast = test system: BT-549 breast
MDA-MB-435 melanoma = test system: MDA-MB-435 melanoma
SW-620 colon = test system: SW-620 colon
MCF7 breast = test system: MCF7 breast
HCT-116 colon = test system: HCT-116 colon
HCC-2998 colon = test system: HCC-2998 colon
KM12 colon = test system: KM12 colon
MDA-MB-468 breast = test system: MDA-MB-468 breast

Compound	growth (T-47D breast)	growth (BT-549 breast)	growth (MDA-MB-435 melanoma)	growth (SW-620 colon)	growth (MCF7 breast)	growth (HCT-116 colon)	growth (HCC-2998 colon)	growth (KM12 colon)	growth (MDA-MB-468 breast)
CN1C(=O)/C(=C/c2ccc3ncsc3c2)NC1=NC12CC3CC(CC(O)(C3)C1)C2	11.7% (inactive)	-39.9% (active)	27.4% (inactive)	5.62% (active)	-20.1% (active)	17.3% (inactive)	10.1% (inactive)	10.4% (inactive)	-5.71% (active)
C/C(=N\N=C\c1ccc(N(C)C)cc1)c1ccc2c(c1)Nc1ccccc1S2	44.6% (inactive)	58.2% (inactive)	51.1% (inactive)	35.3% (inactive)	35.8% (inactive)	31.4% (inactive)	54.4% (inactive)	60.9% (inactive)	8.43% (active)
COc1ccc(OC)c(/C=N/NC(=O)c2ccc3nc(-c4ccc(Cl)cc4)[nH]c3c2)c1	38.2% (inactive)	74.3% (inactive)	85.7% (inactive)	92% (inactive)	51.9% (inactive)	56.9% (inactive)	85.4% (inactive)	76.7% (inactive)	69.6% (inactive)
CCCCSc1nc(Nc2ccc(/C(C)=N/NC(N)=S)cc2)c(C#N)c(-c2ccc(OC)cc2)n1	67.2% (inactive)	42.9% (inactive)	59.3% (inactive)	97.2% (inactive)	49.2% (inactive)	38.2% (inactive)	94.5% (inactive)	79.3% (inactive)	87.7% (inactive)
CO[C@H]1CSS[C@@H]1Cn1nc(-c2ccc(Oc3ccccc3)cc2)c2c(N)ncnc21	2.61% (active)	4.49% (active)	-46.5% (active)	66.4% (inactive)	10.2% (inactive)	7.35% (active)	14% (inactive)	17.5% (inactive)	-21.2% (active)
CC(C)(C)c1ccc(NCc2cn(-c3ccc(C(=O)O)cc3)nc2-c2ccc(C#N)cc2)cc1	21.4% (inactive)	-2.13% (active)	34% (inactive)	32.2% (inactive)	6.04% (active)	-13.9% (active)	-66.6% (active)	-38.3% (active)	19% (inactive)
Nc1n[nH]c2cccc(C#Cc3cccc(NC(=O)Nc4cc(C(F)(F)F)cc(C(F)(F)F)c4)c3)c12	-11.3% (active)	-66.8% (active)	-76.7% (active)	-75.7% (active)	-37.2% (active)	2.34% (active)	-95.3% (active)	-61.5% (active)	-59.7% (active)
COc1cc2c(cc1OC)CN(CCCCOc1cc(O)c3c(=O)cc(-c4ccccc4)oc3c1)CC2	1.69% (active)	63.6% (inactive)	67.5% (inactive)	62.8% (inactive)	29.3% (inactive)	0.234% (active)	-7.68% (active)	80.1% (inactive)	-7.3% (active)
O=C(CNc1nc(-c2ccccc2)cs1)Nc1ccc(Cl)cc1[N+](=O)[O-]	-32.6% (active)	-46.6% (active)	-5.51% (active)	-60.6% (active)	-59.3% (active)	-22.8% (active)	-93.4% (active)	-0.339% (active)	-34.9% (active)
CC(=O)Oc1ccccc1C(=O)Oc1ccc(C(=O)/C=C/c2ccncc2)cc1	54.9% (inactive)	31% (inactive)	23.2% (inactive)	6.33% (active)	0.657% (active)	-28.5% (active)	-14% (active)	22% (inactive)	-59.3% (active)
CC(=O)c1ccc(Nc2nc(SC(C)C)nc(-c3ccccc3)c2C#N)cc1	58.7% (inactive)	90.7% (inactive)	47.4% (inactive)	34.9% (inactive)	26.4% (inactive)	8.81% (active)	70.2% (inactive)	82.2% (inactive)	131% (inactive) and -1.07% (active)
Cc1cc2nc3c4ccccc4n(CCO)c3nc2cc1C	73.5% (inactive)	78.7% (inactive)	94.6% (inactive)	75.5% (inactive)	52.1% (inactive)	34.4% (inactive)	123% (inactive)	92.2% (inactive)	74.4% (inactive)
COc1cccc(COc2ccc(/C=C3\Oc4cc(O)ccc4C3=O)cc2)c1	44.3% (inactive)	15.3% (inactive)	37.2% (inactive)	36% (inactive)	37.8% (inactive)	1.73% (active)	25.2% (inactive)	26.1% (inactive)	12.2% (inactive)
O=c1oc2ccccc2cc1-c1csc(N=Nc2c(O)[nH]c3ccc(Br)cc23)n1	89.1% (inactive)	62.9% (inactive)	102% (inactive)	104% (inactive)	80.7% (inactive)	64.1% (inactive)	96.3% (inactive)	99.9% (inactive)	95.2% (inactive) and 64.3% (inactive)
